Measured values: PubChem BioAssay (NCI)
The panel holds about 83,000 compounds, 20% with a hit somewhere; the sample as a whole holds those more often.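 Each cell line was grown in a 96-well plate and treated with one concentration of compound for 48 hours. Values below 10 were considered active.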 Active and inactive are the calls of the source.

test system: M14 melanoma; assay: NCI-60 one-dose screen, 48 h (100 = growth as untreated, 0 = no growth, -100 = all killed); conditions: 10 µM

SMILES	growth
COc1ccc(-c2csc(NC(=O)CSc3nc(C)c(-c4ccccc4)n3Nc3ccccc3)n2)cc1	50.4% (inactive)
Cc1cccc(C)c1NC(=O)c1sc2nc3c(cc2c1N)C(=O)CCC3	87.3% (inactive)
CC(=O)CSC(C)=O	103% (inactive)
S=C1SCC(c2ccccc2)S1 (stereo unspecified)	113% (inactive)
CC(=O)N(C)c1ccc(Nc2ccc(Nc3ccc(N(C)C(C)=O)cc3)c3c2C(=O)c2ccccc2C3=O)cc1	86.1% (inactive)
COc1ccc(CN2CCC(N3CCCC3=O)c3cc(Cl)ccc32)cc1 (stereo unspecified)	97% (inactive)
CN(C)c1ccc(Cc2ccc(N(C)C)cc2Cl)c(Cl)c1	107% (inactive)
Clc1cc2c(c(CSc3nc4ccccc4n4cccc34)c1)OCOC2	87.5% (inactive)
CC(=O)n1c(-c2ccc(Cl)c(Cl)c2)cn(-c2ccc(Cl)cc2)c1=O	34% (inactive)
C#Cc1ccc(-n2c(/C=C/c3ccc4ccccc4n3)nc3ncccc3c2=O)cc1	-19% (active)
CSc1nn(-c2ccccc2)c2ncnc(Oc3ccccc3)c12	102% (inactive)
COc1ccc(-c2nc(-c3nc4cc(Cl)c(F)cc4[nH]3)c3ccccn23)cc1	66.2% (inactive)
C/C(=N\Nc1nc2ccccc2s1)c1ccncn1	34.9% (inactive)
Nc1cc2c(cc1Cl)-c1ccc([N+](=O)[O-])cc1/C2=N\O	78.2% (inactive)
CN(C)CCN1C(=O)c2cccc3cc(N)cc(c23)C1=O	42% (inactive)
CCCCCCNC(=O)Oc1ccc(/C(=C(/CC)Cc2ccccc2)c2ccc(OCCN3CCCCC3)cc2)cc1	94.7% (inactive)
